The source of these data is PubChem BioAssay AID493201 (National Center for Advancing Translational Sciences (NCATS), 2011).

Results filed as inconclusive are left out. A call without a number means that no potency is given here. Active and inactive are the calls of the source. Calls come from the whole dose curve; as a rule, active = well fitted activation curve with a large enough effect; inconclusive = small, poorly fitted or top-dose-only effect; inactive = no such curve, though single readings can be large or run the other way.
Potency is the fitted concentration of half-maximal effect.

A short description of the test: qHTS Assay for Identifying a Potential Treatment of Ataxia-Telangiectasia: Secondary assay (no NCS) hit validation.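 Note: phosphorylated KAP1 signal as a proxy for ATM-like kinase activity.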 As to conditions: A-T patient fibroblasts, AlphaLISA, no DNA damage added, 90 min; series mostly up to 76.9 µM. Summed up:
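Without NCS-induced DNA breaks, ATM-like activity scored as phospho-KAP1 AlphaLISA signal (pKAP1/total KAP1 bead pair) in ATM-null F2112 fibroblasts; compound series up to 76.7 uM final, 37C incubation, lysates read on AlphaScreen protocol.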
On the technique in general: In qHTS, concentration-response curves come from the screen itself.
For `O=C1/C(=C/c2ccc(N3CCOCC3)o2)SC(=Nc2ccccc2)N1CCc1c[nH]c2ccccc12`, the Potency result is “inactive”.

As to `CCc1ccc(NC(=O)N[C@H](C(=O)O)C(C)CC)cc1` (some centres undefined), the Potency entry was “inactive”.

For `COc1ccc(CNC(=O)COc2cccnc2[N+](=O)[O-])cc1OC`, the Potency result was “inactive”.

Regarding `O=c1c(-c2ccc(Cl)cc2)c[nH]n1-c1ccccc1`, the Potency entry is “inactive”.

For the compound `CCC(C)N1C(=S)SC(C)(C)C1N(O)C(=O)NC1CCCCC1` (centres undefined), the Potency entry is “inactive”.

On to `CC12CCC(C(=O)NNc3ccc([N+](=O)[O-])cc3)(OC1=O)C2(C)C` (centres undefined), for which the Potency result was “inactive”.

Take `Cc1cc2c(c(=O)o1)C(CCC1CCCCC1)C(C#N)=C(N)O2` (centres undefined): the Potency entry is “inactive”.

For the compound `COc1ccc(-n2c(=S)[nH]c3ccccc3c2=S)cc1`, the Potency result was “inactive”.

On to `CCS(=O)(=O)c1ccc(C(=O)Nc2ccccc2)c(Cl)c1Cl`, for which the Potency was 32.8 µM (active).

For the compound `CC(C)(C)C1CCC2(CC1)SCC(=O)N2c1ccccc1` (centres undefined), the Potency result is “inactive”.

As to `Cc1ccc(C)c(-n2c(SCC(=O)NC(C(=O)O)C(C)C)nnc2-c2cccc(Cl)c2)c1` (centres undefined), the Potency is 46.3 µM (active).

For `O=C(O)CCC(=O)NN1C(=O)c2ccccc2NC1c1ccco1` (centres undefined), the Potency entry was “inactive”.

For the compound `COc1cc(/C=N/NC(=O)c2c(C)nc3ccc(Cl)cn23)cc(OC)c1OC`, the Potency was 3.68 µM (active).

Take `CC(C)(C)NC(=O)c1cccc2c1-c1ccccc1C2=O`: the Potency result is “inactive”.

Regarding `CCOc1cccc(C(=O)Nc2ccccc2N2CCN(C(=O)C(C)C)CC2)c1`, the Potency result is “inactive”.

Regarding `Cc1ccc(C(=O)Nc2sc3c(c2C(=O)O)CCCCC3)o1`, the Potency is 0.232 µM (active).

As to `CC(=O)c1sc2nc(C)c3c(c2c1N)CCCC3`, the Potency result was “inactive”.

In the case of `CCc1nnc2n1N=C(c1cccc([N+](=O)[O-])c1)CS2`, the Potency is 51.9 µM (active).

On to `Cc1oc2c(c(C)cc3oc(=O)c(CC(=O)NCC(=O)NCC(=O)O)c(C)c32)c1C`, for which the Potency was 3.28 µM (active).

Take `COc1ccc(Oc2ncnc3c2oc2ccc(Br)cc23)cc1`: the Potency result was “inactive”.

As to `CNC(=S)N(CCc1c(C)[nH]c2ccc(Cl)cc12)Cc1cccnc1`, the Potency result was “inactive”.

On to `COc1ccc(CCNC2=NCCS2)cc1OC`, for which the Potency entry is “inactive”.

Take `COc1ccc(CNC(=O)CN2C(=O)CSc3ccc(S(=O)(=O)N4CCOCC4)cc32)c(OC)c1`: the Potency result is “inactive”.

As for `CCCN1C2CCCC1CC(NC(=S)Nc1cccc(C)c1C)C2` (centres undefined), the Potency result was “inactive”.

For the compound `CCOC(=O)C1=C(C)N(c2ccc(OC)cc2)C(=O)/C1=C\c1ccc(O)c(OCC)c1`, the Potency entry is “inactive”.

`CC(O)[C@H]1CNC(=O)C(=O)N1CC1(c2ccccc2)CC1` (some centres undefined): the Potency result was “inactive”.

For the compound `N#Cc1c2c(c(-n3cnc4ccccc43)n3c1nc1ccccc13)CCC2`, the Potency result is “inactive”.

On to `CC(C)c1ccc(-c2cc(C(=O)N3CCOCC3)c3cc(Br)ccc3n2)cc1`, for which the Potency result is “inactive”.

Regarding `CCOc1cc(/C=C/c2nc3ccccc3c(=O)[nH]2)ccc1O`, the Potency result was “inactive”.

For `O=C(CSc1ccccn1)N/N=C/C=C/c1ccccc1`, the Potency result was “inactive”.

Regarding `Cc1nc(Nc2ccc(Cl)cc2)c2oc3ccccc3c2n1`, the Potency result is “inactive”.

For the compound `CNC(=S)N(CCO)Cc1cc2cc3c(cc2[nH]c1=O)OCCO3`, the Potency result was “inactive”.

For the compound `Cc1nn(-c2ccccc2)c2nc(C(Cl)(Cl)Cl)[nH]c(=O)c12`, the Potency entry was “inactive”.

Consider `COC(=O)Cc1ccc(NC(=S)NCCSc2ccc(Cl)cc2)cc1`, for which the Potency result is “inactive”.
